A short description of test [1]: Primary fluorescence-based thiol-reactive (MSTI) qHTS assay for identification of artifact compounds. (AID 1845221). Further: nearly all actives have a fitted effect of over 65% in size. Further: potency means the concentration at half of the fitted maximal effect.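 On activity change, negative = thiol reactive: thiol-reactive compounds lower the probe fluorescence signal.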 To be noted: MSTI thiol-reactivity probe, 1 h; series mostly up to 53.8 µM. A digest of the protocol: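 Thiol-reactive compounds detected by quenching of 4 uM MSTI fluorescence (525/598 nm) after 1 h room-temperature dark incubation in PBS pH 7.4, 2% DMSO. qHTS titration; percent inhibition Hill-fitted against Acetyl-MSTI/MSTI controls.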
Background: qHTS replaces the single test concentration by a dilution series.

For test [2], the system named is Nanoluciferase (engineered Oplophorus gracilirostris luciferase). Description: Primary Nanoluciferase (NLuc) qHTS assay for identification of artifact compounds. (AID 1845222).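 Further: 0% = DMSO and -100% = no enzyme.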 To be noted: NLuc-conditioned medium, Nano-Glo luminescence, 5 min; series mostly up to 54.1 µM. A digest of the protocol: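 Compounds are pinned into diluted (1:55) conditioned medium of NLuc-expressing S16 cells and held 15 min at room temperature protected from light. Nano-Glo substrate follows, and luminescence is read 5 min later.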

The nature of test [3]: Primary redox qHTS assay for identification of artifact compounds. (AID 1845223).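 Further: 0% = DMSO and 100% = reference compound.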 The following applies: Amplex Red/HRP redox cycling with DTT, fluorescence; series mostly up to 53.8 µM. A digest of the protocol:
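Redox-cycling detection via DTT (250 uM final) oxidation coupled to Amplex Red (25 uM)/HRP (250 mU/mL) in HBSS. 15 min preincubation plus 30 min after DTT, room temperature. Ex/Em 525/598 nm; 4-parameter Hill fit against DMSO and 10 uM DA3003.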

Unmarked numbers belong to inactive results. Inconclusive results are not listed. The source made the active and inactive calls. The call rests on the fitted dose curve; in most records, active means well fitted curve in the direction sought with a large enough effect; inconclusive means small, poorly fitted or top-dose-only effect, or another doubt; inactive means no such curve, though single readings can be large; an effect the other way counts as inactive or inconclusive.

On to `CC1CCC2(C(=O)OC3OC(CO)C(O)C(O)C3O)CCC3(C)C(=CCC4C5(C)CC(O)C(O)C(C)(C(=O)O)C5CCC43C)C2C1(C)O` (centres undefined), for which the Potency result in test [1], in test [2] and in test [3] was “inactive” in each case.
`CC1CCC2(NC1)OC1C(=O)C3C4CCC5CC(O[C@@H]6O[C@H](CO)[C@@H](O)[C@H](O)[C@H]6O[C@@H]6O[C@@H](C)[C@H](O)[C@@H](O)[C@H]6O)CCC5(C)C4CCC3(C)C1C2C` (some centres undefined): the Potency entry in test [1], in test [2] and in test [3] was “inactive” each time.
On to `C=C1C(=O)OC2/C=C(\C)CC/C=C(\C(=O)O)CC/C=C(\C)CCC12` (centres undefined), for which the Potency entry in test [1], in test [2] and in test [3] was “inactive” throughout.
Consider `C=C1C[C@]23C[C@H]1CC[C@H]2[C@@]12C=C[C@H](O)[C@@](C)(C(=O)O1)[C@H]2[C@@H]3C(=O)O`, for which the Potency result in test [1], in test [2] and in test [3] was “inactive” in each case.
For `OC[C@H]1O[C@@H](n2cnc3c(NCc4ccc(O)cc4)ncnc32)[C@H](O)[C@@H]1O`, the Potency result in test [1], in test [2] and in test [3] was “inactive” throughout.
Regarding `CC(C)C(C#N)O[C@@H]1O[C@H](CO[C@@H]2OC[C@](O)(CO)[C@H]2O)[C@@H](O)[C@H](O)[C@H]1O` (some centres undefined), the Potency entry in test [1], in test [2] and in test [3] was “inactive” each time.
For the compound `C=C(C)C(C)C1OC23CC4(CO2)C(CCC2C5(C)CCC(OC6OCC(O)C(OC7OC(CO)C(O)C(OC8OCC(O)C(O)C8O)C7O)C6OC6OC(CO)C(O)C6O)C(C)(C)C5CCC24C)C3C(C)(O)C1OC(C)=O` (centres undefined), in test [1], the activity change, negative = thiol reactive was 644% [at 11.5 µM]. In test [2], the activity, negative = inhibition is 3.65% [at 11.6 µM]. The redox activity (% of DA3003) in test [3] is 8.02% [at 11.5 µM].
Take `Cc1cc(C)c(S(=O)(=O)N(Cc2ccc(-c3cccc(S(C)(=O)=O)c3)cc2)Cc2ccc(C(F)(F)F)o2)c(C)c1`: the Potency result in test [1], in test [2] and in test [3] was “inactive” each time.
Turning to `C[C@@H]1C/C=C/C=C\C=C\C=C\[C@H](O[C@@H]2O[C@H](C)[C@@H](O)[C@H](N)[C@@H]2O)C[C@@H]2O[C@](O)(C[C@@H](O)C[C@H]3O[C@@H]3/C=C/C(=O)O1)C[C@H](O)[C@H]2C(=O)O`, the Potency entry in test [1], in test [2] and in test [3] was “inactive” in each case.
`c1nc(NC2CCCCCC2)c2cc(CNC[C@H]3CCCO3)sc2n1`: the Potency result in test [1], in test [2] and in test [3] was “inactive” throughout.
Take `COc1cc(/C=C/C(=O)OC2CC(C)=C(C(=O)O)/C2=C/CO[C@@H]2O[C@H](CO)[C@@H](O)[C@H](O)[C@H]2O)ccc1O` (some centres undefined): in test [1], the Potency is 4.12 µM (active). Also, the Potency entry in test [2] and in test [3] was “inactive” each time.
On to `CC(C)C1=CC2=CCC3[C@](C)(CCC[C@@]3(C)C(=O)O)C2CC1O` (some centres undefined), for which the Potency entry in test [1], in test [2] and in test [3] was “inactive” each time.
`O=C(c1ccc(NS(=O)(=O)c2cccc3cccnc23)cc1)N1CCN(CC2CC2)CC1`: the Potency result in test [1], in test [2] and in test [3] was “inactive” each time.

Source of the values: PubChem BioAssay (NCATS).
